Key:
Assay in all cases: DAPPL (digital affinity profiling via proximity ligation, sequencing); 10 mM Tris-HCl pH 7.5, 50 mM NaCl, 1 mM DTT, 4% glycerol, room temperature, 30 min; GST-TFs on glutathione beads, 16-mer random dsDNA library, 0.1% formaldehyde crosslink after washing; high values mean tight binding
FEV = biological target: T1, FEV (Homo sapiens, UniProt Q99581 1-238); settings: protein: recombinant; tags: N-terminal GST; dsDNA, one strand shown
T1 sequence: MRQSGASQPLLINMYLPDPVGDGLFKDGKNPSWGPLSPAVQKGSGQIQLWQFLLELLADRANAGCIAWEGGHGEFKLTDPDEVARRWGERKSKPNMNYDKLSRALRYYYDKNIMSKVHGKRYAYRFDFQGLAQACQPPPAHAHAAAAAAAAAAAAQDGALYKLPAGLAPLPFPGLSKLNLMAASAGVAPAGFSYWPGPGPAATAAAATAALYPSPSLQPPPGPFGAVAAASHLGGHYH
In short: (§1)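 Binding signal is each hexamer's read frequency for a factor divided by its frequency in the tag-only sample. The factors were GST-fused human transcription factors from yeast, captured on glutathione beads, DNA-barcoded and pooled with that sample. Pools were incubated with 200 nmole of a random double-stranded 16-mer DNA library in Tris/NaCl/DTT/glycerol buffer at room temperature for 30 min, then washed, crosslinked with 0.1% formaldehyde, proximity-ligated with BsaI/T4 ligase (1 h, 37 °C), PCR-amplified and sequenced on an Illumina NextSeq500.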

ETV5 = ETV5 (Homo sapiens, UniProt P41161 1-510); settings: protein: recombinant; tags: N-terminal GST; dsDNA, one strand shown
In short: as §1

HSF1 = HSF1 (Homo sapiens, UniProt Q00613 1-529); settings: protein: recombinant; tags: N-terminal GST; chain copies: 3; dsDNA, one strand shown
In short: as §1

SPIC = biological target: T2, SPIC (Homo sapiens, UniProt Q8N5J4 1-248); settings: protein: recombinant; tags: N-terminal GST; dsDNA, one strand shown
T2 sequence: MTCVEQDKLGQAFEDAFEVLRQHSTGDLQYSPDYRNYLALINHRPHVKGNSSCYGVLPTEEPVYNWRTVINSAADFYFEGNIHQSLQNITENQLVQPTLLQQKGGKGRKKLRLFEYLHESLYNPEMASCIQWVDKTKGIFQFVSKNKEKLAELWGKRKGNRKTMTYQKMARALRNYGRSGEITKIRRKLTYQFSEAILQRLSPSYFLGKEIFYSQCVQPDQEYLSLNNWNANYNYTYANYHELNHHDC
In short: as §1

ELF4 = ELF4 (Homo sapiens, UniProt Q99607 1-663); settings: protein: recombinant; tags: N-terminal GST; dsDNA, one strand shown
In short: as §1

ELK4 = biological target: T3, ELK4 (Homo sapiens, UniProt P28324-2 1-405); settings: protein: recombinant; tags: N-terminal GST; dsDNA, one strand shown
T3 sequence: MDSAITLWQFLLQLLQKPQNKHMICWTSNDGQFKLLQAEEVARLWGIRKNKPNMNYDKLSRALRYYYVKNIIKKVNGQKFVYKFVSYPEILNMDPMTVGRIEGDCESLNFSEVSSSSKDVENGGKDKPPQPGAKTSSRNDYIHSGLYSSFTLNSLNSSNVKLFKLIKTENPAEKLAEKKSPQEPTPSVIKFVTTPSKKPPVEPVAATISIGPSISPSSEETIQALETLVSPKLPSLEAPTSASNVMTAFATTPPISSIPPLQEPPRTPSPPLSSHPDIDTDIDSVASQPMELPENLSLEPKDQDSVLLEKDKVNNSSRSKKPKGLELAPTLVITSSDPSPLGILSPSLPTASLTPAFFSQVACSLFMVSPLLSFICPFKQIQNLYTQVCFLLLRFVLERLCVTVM
In short: as §1

ETV2 = biological target: T4, ETV2 (Homo sapiens, UniProt O00321 1-342); settings: protein: recombinant; tags: N-terminal GST; dsDNA, one strand shown
T4 sequence: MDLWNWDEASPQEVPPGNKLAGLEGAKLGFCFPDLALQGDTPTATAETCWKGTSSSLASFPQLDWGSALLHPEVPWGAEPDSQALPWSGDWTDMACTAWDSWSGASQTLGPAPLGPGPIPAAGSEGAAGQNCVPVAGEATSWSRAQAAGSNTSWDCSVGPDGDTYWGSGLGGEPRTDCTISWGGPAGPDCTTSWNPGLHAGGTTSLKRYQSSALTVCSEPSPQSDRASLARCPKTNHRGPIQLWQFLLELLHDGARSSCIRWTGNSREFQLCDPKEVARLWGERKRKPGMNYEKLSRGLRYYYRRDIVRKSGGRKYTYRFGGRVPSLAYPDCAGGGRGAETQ
In short: as §1

ELF3 = biological target: T5, ELF3 (Homo sapiens, UniProt P78545 1-371); settings: protein: recombinant; tags: N-terminal GST; dsDNA, one strand shown
T5 sequence: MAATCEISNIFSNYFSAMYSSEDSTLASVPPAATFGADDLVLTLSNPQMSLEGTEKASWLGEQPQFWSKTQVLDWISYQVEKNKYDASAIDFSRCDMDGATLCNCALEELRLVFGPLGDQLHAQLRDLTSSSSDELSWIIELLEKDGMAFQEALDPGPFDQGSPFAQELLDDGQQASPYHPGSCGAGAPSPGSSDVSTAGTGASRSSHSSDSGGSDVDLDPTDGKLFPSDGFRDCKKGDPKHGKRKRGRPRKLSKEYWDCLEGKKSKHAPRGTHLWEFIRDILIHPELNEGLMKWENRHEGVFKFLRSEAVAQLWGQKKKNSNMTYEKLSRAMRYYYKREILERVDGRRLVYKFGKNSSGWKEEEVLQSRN
In short: as §1

CRX = CRX (Homo sapiens, UniProt O43186 1-299); settings: protein: recombinant; tags: N-terminal GST; dsDNA, one strand shown
In short: as §1

ETV1 = ETV1 (Homo sapiens, UniProt P50549 1-477); settings: protein: recombinant; tags: N-terminal GST; dsDNA, one strand shown
In short: as §1

ERF = biological target: T6, ERF (Homo sapiens, UniProt P50548 1-548); settings: protein: recombinant; tags: N-terminal GST; dsDNA, one strand shown
T6 sequence: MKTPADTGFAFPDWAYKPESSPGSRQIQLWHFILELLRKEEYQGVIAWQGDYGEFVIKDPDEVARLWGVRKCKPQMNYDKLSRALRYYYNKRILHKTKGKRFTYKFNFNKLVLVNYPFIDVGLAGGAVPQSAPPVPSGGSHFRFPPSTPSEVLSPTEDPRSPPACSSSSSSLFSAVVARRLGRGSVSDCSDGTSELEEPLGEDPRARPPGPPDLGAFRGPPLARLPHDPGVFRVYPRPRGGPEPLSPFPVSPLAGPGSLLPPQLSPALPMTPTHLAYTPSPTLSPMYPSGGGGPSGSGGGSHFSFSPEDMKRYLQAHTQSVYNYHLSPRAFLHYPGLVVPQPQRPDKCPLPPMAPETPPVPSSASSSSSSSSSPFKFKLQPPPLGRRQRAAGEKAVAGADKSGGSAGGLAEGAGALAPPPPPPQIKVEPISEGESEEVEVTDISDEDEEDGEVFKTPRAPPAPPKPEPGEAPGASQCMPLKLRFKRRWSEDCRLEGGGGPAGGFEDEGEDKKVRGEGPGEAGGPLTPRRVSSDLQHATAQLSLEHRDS
In short: as §1

ETV3L = biological target: T7, ETV3L (Homo sapiens, UniProt Q6ZN32 1-361); settings: protein: recombinant; tags: N-terminal GST; dsDNA, one strand shown
T7 sequence: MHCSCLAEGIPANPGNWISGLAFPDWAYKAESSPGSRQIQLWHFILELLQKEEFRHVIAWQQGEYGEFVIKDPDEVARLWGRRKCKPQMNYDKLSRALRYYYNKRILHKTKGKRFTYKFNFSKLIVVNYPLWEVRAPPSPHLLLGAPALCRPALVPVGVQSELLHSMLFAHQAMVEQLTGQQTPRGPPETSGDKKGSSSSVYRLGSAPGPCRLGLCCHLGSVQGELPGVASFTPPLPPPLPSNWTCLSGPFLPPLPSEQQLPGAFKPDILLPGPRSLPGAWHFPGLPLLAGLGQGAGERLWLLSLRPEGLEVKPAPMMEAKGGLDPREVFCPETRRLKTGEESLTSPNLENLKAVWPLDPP
In short: as §1

ETS2 = biological target: T8, ETS2 (Homo sapiens, UniProt P15036 1-469); settings: protein: recombinant; tags: N-terminal GST; dsDNA, one strand shown
T8 sequence: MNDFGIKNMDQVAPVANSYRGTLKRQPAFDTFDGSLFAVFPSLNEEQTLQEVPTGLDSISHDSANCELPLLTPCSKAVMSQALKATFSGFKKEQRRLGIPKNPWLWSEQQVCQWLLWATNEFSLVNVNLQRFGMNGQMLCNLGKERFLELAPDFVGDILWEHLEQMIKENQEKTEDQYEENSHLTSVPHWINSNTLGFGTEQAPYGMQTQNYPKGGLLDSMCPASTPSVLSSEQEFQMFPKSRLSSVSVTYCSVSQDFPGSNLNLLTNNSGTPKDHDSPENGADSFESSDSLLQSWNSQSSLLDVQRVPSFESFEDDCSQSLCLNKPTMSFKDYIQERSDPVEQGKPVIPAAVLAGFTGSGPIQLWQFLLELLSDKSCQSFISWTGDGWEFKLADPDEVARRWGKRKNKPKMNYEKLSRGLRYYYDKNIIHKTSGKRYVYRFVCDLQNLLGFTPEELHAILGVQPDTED
In short: as §1

SPDEF = biological target: T9, SPDEF (Homo sapiens, UniProt O95238 1-335); settings: protein: recombinant; tags: N-terminal GST; dsDNA, one strand shown
T9 sequence: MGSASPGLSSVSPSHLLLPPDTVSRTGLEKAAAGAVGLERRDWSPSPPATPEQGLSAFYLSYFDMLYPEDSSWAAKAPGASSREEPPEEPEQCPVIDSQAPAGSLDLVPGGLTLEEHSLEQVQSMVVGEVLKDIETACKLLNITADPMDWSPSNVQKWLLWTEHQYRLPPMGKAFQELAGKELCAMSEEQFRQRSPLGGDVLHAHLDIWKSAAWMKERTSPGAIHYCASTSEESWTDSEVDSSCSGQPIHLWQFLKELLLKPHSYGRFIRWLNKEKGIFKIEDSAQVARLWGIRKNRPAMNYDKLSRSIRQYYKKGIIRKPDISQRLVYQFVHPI
In short: as §1

ETV7 = biological target: T10, ETV7 (Homo sapiens, UniProt Q9Y603 1-341); settings: protein: recombinant; tags: N-terminal GST; dsDNA, one strand shown
T10 sequence: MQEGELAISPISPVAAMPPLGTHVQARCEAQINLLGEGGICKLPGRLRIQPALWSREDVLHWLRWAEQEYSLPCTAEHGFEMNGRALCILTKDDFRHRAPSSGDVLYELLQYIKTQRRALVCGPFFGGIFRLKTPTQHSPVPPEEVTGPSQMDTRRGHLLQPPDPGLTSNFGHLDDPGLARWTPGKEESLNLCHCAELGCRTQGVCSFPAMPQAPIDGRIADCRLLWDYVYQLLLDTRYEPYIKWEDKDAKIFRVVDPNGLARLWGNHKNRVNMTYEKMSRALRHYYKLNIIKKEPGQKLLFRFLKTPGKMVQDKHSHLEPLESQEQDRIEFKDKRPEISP
In short: as §1

ELF5 = biological target: T11, ELF5 (Homo sapiens, UniProt Q9UKW6-2 1-255); settings: protein: recombinant; tags: N-terminal GST; dsDNA, one strand shown
T11 sequence: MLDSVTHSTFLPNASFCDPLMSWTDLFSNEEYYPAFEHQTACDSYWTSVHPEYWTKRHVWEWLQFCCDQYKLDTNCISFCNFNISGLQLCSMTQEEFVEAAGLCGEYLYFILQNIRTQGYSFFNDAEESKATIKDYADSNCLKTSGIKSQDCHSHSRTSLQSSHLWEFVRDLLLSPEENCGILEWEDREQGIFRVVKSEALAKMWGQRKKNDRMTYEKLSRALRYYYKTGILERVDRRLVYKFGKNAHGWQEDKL
In short: as §1

ETV3 = biological target: T12, ETV3 (Homo sapiens, UniProt P41162-2 1-143); settings: protein: recombinant; tags: N-terminal GST; dsDNA, one strand shown
T12 sequence: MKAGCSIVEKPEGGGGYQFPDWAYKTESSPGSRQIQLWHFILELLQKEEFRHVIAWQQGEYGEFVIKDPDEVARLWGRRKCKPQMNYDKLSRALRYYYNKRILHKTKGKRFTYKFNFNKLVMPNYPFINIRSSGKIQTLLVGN
In short: as §1

ETV6 = ETV6 (Homo sapiens, UniProt P41212 1-452); settings: protein: recombinant; tags: N-terminal GST; dsDNA, one strand shown
In short: as §1

Chain of ETV1 (P50549 whole entry): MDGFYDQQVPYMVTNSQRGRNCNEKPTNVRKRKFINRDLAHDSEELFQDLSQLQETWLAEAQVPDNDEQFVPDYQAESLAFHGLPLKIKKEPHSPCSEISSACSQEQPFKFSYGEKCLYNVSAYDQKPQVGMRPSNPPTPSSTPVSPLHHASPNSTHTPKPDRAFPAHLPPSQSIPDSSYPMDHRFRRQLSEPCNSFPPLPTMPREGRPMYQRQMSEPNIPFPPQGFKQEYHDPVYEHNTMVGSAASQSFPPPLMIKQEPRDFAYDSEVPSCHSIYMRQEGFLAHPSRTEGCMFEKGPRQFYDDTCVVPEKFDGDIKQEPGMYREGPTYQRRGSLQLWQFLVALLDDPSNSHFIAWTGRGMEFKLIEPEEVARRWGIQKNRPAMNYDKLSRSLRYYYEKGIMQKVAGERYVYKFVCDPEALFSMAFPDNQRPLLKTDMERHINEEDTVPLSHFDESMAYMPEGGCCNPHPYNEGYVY
Chain of ELF4 (Q99607 whole entry): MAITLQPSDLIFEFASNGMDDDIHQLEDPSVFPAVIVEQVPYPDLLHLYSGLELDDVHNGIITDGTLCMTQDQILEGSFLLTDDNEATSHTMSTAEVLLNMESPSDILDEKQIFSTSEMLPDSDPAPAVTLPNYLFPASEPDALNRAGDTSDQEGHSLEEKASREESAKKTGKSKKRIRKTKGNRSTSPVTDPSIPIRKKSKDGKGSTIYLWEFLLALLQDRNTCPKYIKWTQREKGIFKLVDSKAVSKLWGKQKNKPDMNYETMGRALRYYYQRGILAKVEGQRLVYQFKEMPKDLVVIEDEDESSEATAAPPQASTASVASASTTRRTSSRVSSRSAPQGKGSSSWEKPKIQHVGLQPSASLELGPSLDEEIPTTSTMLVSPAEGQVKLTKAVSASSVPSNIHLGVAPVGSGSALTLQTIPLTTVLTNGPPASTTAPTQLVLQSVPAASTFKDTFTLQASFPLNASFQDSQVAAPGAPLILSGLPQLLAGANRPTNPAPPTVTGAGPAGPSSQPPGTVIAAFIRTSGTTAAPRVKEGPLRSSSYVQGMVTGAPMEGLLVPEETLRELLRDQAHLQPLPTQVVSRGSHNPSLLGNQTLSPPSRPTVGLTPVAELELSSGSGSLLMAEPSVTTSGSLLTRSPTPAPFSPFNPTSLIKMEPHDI
Chain of ETV6 (P41212 whole entry): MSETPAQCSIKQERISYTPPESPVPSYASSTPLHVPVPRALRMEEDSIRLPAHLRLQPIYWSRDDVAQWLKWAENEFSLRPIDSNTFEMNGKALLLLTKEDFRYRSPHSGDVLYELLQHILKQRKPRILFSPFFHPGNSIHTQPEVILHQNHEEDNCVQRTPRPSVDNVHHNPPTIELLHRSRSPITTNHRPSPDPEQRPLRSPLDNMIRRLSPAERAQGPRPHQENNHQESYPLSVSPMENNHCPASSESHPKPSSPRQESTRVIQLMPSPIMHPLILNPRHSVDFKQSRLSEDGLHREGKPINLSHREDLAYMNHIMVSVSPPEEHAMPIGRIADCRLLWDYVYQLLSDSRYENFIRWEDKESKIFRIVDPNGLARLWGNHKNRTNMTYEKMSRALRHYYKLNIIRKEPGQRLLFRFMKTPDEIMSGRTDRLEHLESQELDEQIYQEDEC
Chain of ETV5 (P41161 whole entry): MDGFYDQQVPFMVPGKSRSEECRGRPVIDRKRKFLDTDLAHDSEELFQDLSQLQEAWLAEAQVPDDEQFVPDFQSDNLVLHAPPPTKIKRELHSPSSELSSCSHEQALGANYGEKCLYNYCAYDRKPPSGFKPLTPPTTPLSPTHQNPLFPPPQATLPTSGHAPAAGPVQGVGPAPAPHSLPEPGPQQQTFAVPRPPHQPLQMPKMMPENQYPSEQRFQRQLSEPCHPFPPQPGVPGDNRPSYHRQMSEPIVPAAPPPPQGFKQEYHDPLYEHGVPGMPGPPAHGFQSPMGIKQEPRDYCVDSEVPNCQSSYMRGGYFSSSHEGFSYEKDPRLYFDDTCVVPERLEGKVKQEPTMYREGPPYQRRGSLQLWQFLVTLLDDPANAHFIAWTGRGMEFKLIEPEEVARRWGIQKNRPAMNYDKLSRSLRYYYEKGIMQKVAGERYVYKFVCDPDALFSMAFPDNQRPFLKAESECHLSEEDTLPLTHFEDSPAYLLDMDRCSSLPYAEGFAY
Chain of HSF1 (Q00613 whole entry): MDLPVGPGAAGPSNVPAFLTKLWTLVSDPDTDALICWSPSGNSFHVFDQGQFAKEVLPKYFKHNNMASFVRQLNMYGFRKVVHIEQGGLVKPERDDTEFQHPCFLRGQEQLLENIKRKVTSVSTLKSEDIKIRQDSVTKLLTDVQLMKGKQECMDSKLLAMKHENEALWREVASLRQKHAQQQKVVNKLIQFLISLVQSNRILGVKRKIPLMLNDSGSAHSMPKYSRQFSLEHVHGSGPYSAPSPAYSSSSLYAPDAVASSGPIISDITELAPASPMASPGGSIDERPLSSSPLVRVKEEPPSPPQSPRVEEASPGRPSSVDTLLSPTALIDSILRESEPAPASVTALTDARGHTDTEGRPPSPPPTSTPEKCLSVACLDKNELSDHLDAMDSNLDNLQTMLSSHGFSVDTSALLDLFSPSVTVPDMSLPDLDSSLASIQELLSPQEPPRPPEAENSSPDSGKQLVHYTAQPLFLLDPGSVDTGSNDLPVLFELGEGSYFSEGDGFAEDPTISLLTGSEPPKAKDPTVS
Chain of CRX (O43186 whole entry): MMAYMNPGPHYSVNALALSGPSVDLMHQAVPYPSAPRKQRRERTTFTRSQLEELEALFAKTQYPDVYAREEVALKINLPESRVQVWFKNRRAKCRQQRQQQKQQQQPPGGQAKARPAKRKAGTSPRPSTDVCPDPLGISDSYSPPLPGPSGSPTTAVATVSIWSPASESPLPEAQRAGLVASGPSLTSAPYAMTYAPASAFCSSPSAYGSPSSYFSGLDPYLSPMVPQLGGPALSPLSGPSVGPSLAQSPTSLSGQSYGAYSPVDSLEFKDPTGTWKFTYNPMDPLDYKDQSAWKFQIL

TCAATT
binding signal (FEV): 1.16 fold enrichment (6-mer frequency, TF over GST control)
binding signal (ETV5): 1.21 fold enrichment (6-mer frequency, TF over GST control)
binding signal (HSF1): 1.1 fold enrichment (6-mer frequency, TF over GST control)
binding signal (SPIC): 1.14 fold enrichment (6-mer frequency, TF over GST control)
binding signal (ELF4): 1.18 fold enrichment (6-mer frequency, TF over GST control)
binding signal (ELK4): 1.08 fold enrichment (6-mer frequency, TF over GST control)
binding signal (ETV2): 1.24 fold enrichment (6-mer frequency, TF over GST control)
binding signal (ELF3): 1.12 fold enrichment (6-mer frequency, TF over GST control)
binding signal (CRX): 1.17 fold enrichment (6-mer frequency, TF over GST control)
binding signal (ETV1): 1.14 fold enrichment (6-mer frequency, TF over GST control)
binding signal (ERF): 1.13 fold enrichment (6-mer frequency, TF over GST control)
binding signal (ETV3L): 1.29 fold enrichment (6-mer frequency, TF over GST control)
binding signal (ETS2): 1.17 fold enrichment (6-mer frequency, TF over GST control)
binding signal (SPDEF): 1.15 fold enrichment (6-mer frequency, TF over GST control)
binding signal (ETV7): 1.12 fold enrichment (6-mer frequency, TF over GST control)
binding signal (ELF5): 1.13 fold enrichment (6-mer frequency, TF over GST control)
binding signal (ETV3): 1.21 fold enrichment (6-mer frequency, TF over GST control)
binding signal (ETV6): 1.14 fold enrichment (6-mer frequency, TF over GST control)

From publication PMC7862700, “An all-to-all approach to the identification of sequence-specific readers for epigenetic DNA modifications on cytosine”
